Source: PubChem (several laboratories)
The list is not random: actives were taken first. Their share in the collection is about 22%.
E-sel TNF inh: E-selectin induction blockers in HUVEC – imaging, immunofluorescence, high content, primary screen. HUVEC TNFa-induced E-selectin immunofluorescence. inhibition, % at 2 µM. 120,000 compounds, 0.71% hits. AID 1246, 2008;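 active = inhibition above the batch mean plus 3 SD, and confirmed as a hit on visual image review, cut at about 43% in these data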;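 also: 0% = TNF-stimulated DMSO wells and 100% = unstimulated control wells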
cytoskel mod: modifiers of F-actin cytoskeleton organization, primary screen, imaging, HUVEC, phalloidin staining, high-content imaging; HUVEC TNFa F-actin phalloidin imaging; inhibition, % at 2 µM; 91,000 compounds, 0.18% hits; AID 836, 2007;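 active = inhibition above the batch mean plus 3 SD and confirmed as a hit by visual image inspection, cut at about 30% in these data, passing the limit was not always enough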
CYP2C19 activ: human CYP2C19 activators, primary screen, biochemical, luminescence; Cytochrome P450 2C19 (Homo sapiens), P33261; recombinant CYP2C19, luciferin-H EGE luminescence; active compounds read high; 0 = fully inhibited enzyme, 1 = untreated enzyme; activation factor at 5 µM; 96,000 tested, under 10 active; AID 1025, 2008;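 active = activation factor of at least 2 at 5 µM in the primary screen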;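 also: 0 = wells with 2.5 mM tranylcypromine and 1 = vehicle-only wells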
Target sequence (P33261 whole entry, looked up): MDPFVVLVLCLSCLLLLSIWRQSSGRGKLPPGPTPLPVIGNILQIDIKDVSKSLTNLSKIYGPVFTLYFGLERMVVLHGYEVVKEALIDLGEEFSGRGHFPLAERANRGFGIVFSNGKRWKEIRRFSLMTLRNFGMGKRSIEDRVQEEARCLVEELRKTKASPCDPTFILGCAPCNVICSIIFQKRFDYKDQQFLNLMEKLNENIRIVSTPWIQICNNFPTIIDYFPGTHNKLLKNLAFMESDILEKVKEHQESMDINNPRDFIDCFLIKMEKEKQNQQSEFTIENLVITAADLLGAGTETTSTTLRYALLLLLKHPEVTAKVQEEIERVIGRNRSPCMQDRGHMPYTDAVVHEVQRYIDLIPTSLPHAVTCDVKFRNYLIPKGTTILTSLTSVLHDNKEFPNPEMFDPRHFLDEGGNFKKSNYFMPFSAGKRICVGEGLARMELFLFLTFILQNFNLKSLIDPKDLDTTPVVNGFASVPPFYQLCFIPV
CYP2C9 inhib: blockers of cytochrome P450 2C9 activity – biochemical, luminescence, ADME assay, primary screen | 96,000 compounds, 20% hits | P11712 | inhibition, % at 5 µM | CYP2C9 Supersomes, luciferin-H conversion | AID 777, 2007;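 active = blocking of liver enzyme CYP2C9 beyond about 50% at 5 µM, limit read from the data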
CYP2C19 inhib: blockers of cytochrome P450 2C19 activity – biochemical, luminescence, ADME assay, primary screen; P33261; CYP2C19 Supersomes, luciferin-H EGE luminescence, 30 min; inhibition, % at 5 µM; 96,000 compounds, 21% hits;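 active = CYP2C19 inhibition above a set limit at 5 µM in the primary screen, cut at about 50% in these data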;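 also: plate controls were negative control wells for no effect and 2.5 mM tranylcypromine positive control for full effect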
CYP2C9 act: human CYP2C9 activators, primary screen, biochemical, luminescence | Cytochrome P450 2C9 (Homo sapiens), P11712 | 96,000 compounds, 1.4% hits | activation factor at 5 µM | recombinant CYP2C9, luciferin-H conversion; active compounds read high; factor 1 = untreated enzyme, 0 = blocked;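 active = activation factor of 2 or more for CYP2C9 at a 5 µM dose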;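 also: 0 = sulfaphenazole-blocked wells and 1 = vehicle-only wells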
The depositor's hits bear a star; x = no result shown.

SMILES	E-sel TNF inh	cytoskel mod	CYP2C19 activ	CYP2C9 inhib	CYP2C19 inhib	CYP2C9 act
O=C(O)c1ccccc1-c1ccccc1C(=O)NCCCO	1.5	-0.8	x	x	x	x
CC(NCc1ccccc1)C1COc2ccccc2O1 (configuration not stated)	11.3	-1.2	0.5	6.0	51.9*	0.9
Nn1c(Nc2ccccc2)nc2sc3c(c2c1=O)CCC3	25.6	11.6	0.3	97.6*	74.8*	0
Cc1cc(NC(=O)CSc2nnc(C3CC3)n2N)c([N+](=O)[O-])cc1C	-7.6	x	x	x	x	x
Cc1ccccc1CN(c1ccc(C(=O)Nc2cccnc2)cc1)S(C)(=O)=O	14.3	1.3	0	95.9*	98.5*	0
COc1cc(NS(=O)(=O)c2ccc(NC(=O)COc3ccc(C)cc3C)cc2)nc(OC)n1	-1.9	-6.1	1	69.4*	1.0	0.3
CCOC(=O)N1CCN(C(=O)c2cc(OC)cc(OC)c2)CC1	9.7	19.5	0.8	9.1	25.0	0.9
COC(=O)c1c(NC(=O)CN2C(=O)NC3(CCc4ccccc4C3)C2=O)sc2c1CCCCC2 (configuration not stated)	-17.9	x	x	x	x	x
Cc1cc(OCC(=O)Nn2cnnc2)c(C)cc1Br	-2.5	-5.6	0	89.7*	98.7*	0.1
CS(=O)(=O)N(Cc1ccco1)CC(O)Cn1c2ccccc2c2ccccc21 (configuration not stated)	-17.6	-7.6	0.4	59.0*	62.9*	0.4
Cc1ccccc1-n1nc2c(c1NC(=O)c1c(-c3ccccc3Cl)noc1C)CS(=O)(=O)C2	x	8.4	1	5.3	-2.3	0.9
Cn1cccc1CC(=O)N/N=C/c1cccc2ccccc12	x	-3.0	1	10.0	-3.1	0.9
c1ccc(Cc2nnc(-c3ccccc3)o2)cc1	-7.5	2.4	0.5	2.0	52.1*	1
CCC(C)[C@H](NC(=O)NC(C)C)C(=O)O (some centres not stated)	-3.4	x	x	x	x	x
O=C(Cc1cccs1)NCCSc1c(-c2ccc(Cl)cc2)[nH]c2ccccc12	-5.4	x	x	x	x	x
O=C(CN1C(=O)c2ccccc2C1=O)N1CCOCC1	4.2	7.8	0.9	15.1	10.5	0.8
CCOC(=O)CC(=O)CSc1nc(-c2cccnc2)cc(C)c1C#N	x	x	0.6	81.1*	35.3	0.2
COc1cc(CNCCSc2nnnn2C)cc(Br)c1OCc1ccc(F)cc1	-17.2	-22.3	0.2	17.8	76.1*	0.8
O=C(OCn1nnc2ccccc2c1=O)c1ccc2ncsc2c1	5.0	-14.0	0.5	57.1*	53.3*	0.4
O=c1nc2n(c3c4c(sc13)CCC4)CCC2	x	12.5	0.8	7.0	15.1	0.9
Cn1c(=O)[nH]c(=O)c2c1nc(N1CCN(c3cccc(Cl)c3)CC1)n2CCCc1ccccc1	-15.1	-6.2	0.9	15.6	10.1	0.8
COc1cc(CCN2C(=O)c3cccc4cccc(c34)C2=O)c(S(=O)(=O)NCCCO)cc1OC	x	-33.5	0.3	38.5	66.4*	0.6
Cc1cc(S(=O)(=O)N2CCN(Cc3ccccc3)CC2)c(C)s1	x	-0.1	0	61.9*	98.6*	0.4
O=C(O)CSc1nnc(CSc2nc3ccccc3s2)n1-c1ccccc1	-13.9	x	x	x	x	x
CC(C)c1nnc(NC(=O)c2ccc(S(=O)(=O)N3CCOCC3)cc2)s1	-43.8	x	1	0.7	-1.3	1
SMILES	E-sel TNF inh	cytoskel mod	CYP2C19 activ	CYP2C9 inhib	CYP2C19 inhib	CYP2C9 act
O=C(CN1CCC(C(=O)c2ccc(F)cc2)CC1)Nc1ccc(F)cc1	-8.3	12.6	x	x	x	x
O=C(c1cc2ncc(Br)cn2n1)N1CCCCC1	-1.3	x	x	x	x	x
Cc1c(/C=N/O)c2ccccn2c1C=O	20.3	x	x	x	x	x
O=C(Cn1cc2c(n1)CCCCC2)NCc1ccccc1	x	7.4	0.2	-154.5	83.7*	2.5*
O=C(c1cnc2n(c1=O)CCS2)N1CCN(c2ccccc2F)CC1	x	-0.6	0.7	-4.3	33.8	1
Cc1cc(C)c(C#N)c(SCCS(=O)(=O)Cc2ccc(Cl)cc2)n1	7.1	-39.1	0.6	7.8	36.4	0.9
COc1cc(NS(=O)(=O)c2ccc(NS(=O)(=O)c3ccccc3)cc2)nc(OC)n1	-11.1	4.9	1	77.8*	4.9	0.2
O=C(COc1cccc(OC(F)F)c1)Nc1ccc(SC(F)F)cc1	4.5	-2.8	0.2	-5.2	81.3*	1.1
O=C(CSc1ncccn1)NCc1ccc(F)cc1	x	4.8	0.7	-6.0	26.1	1.1
COc1cc(-c2nnc(SCC(=O)c3ccccc3)o2)cc(OC)c1OC	-1.1	-26.5	0.6	10.8	36.9	0.9
CCOc1ccc(Cc2nc(C)c(CC(=O)N3CCOCC3)c(=O)[nH]2)cc1	14.6	12.4	1	-15.3	0.1	1.2
COc1cccc(CC(NC(C)=O)C(=O)NC2CCN(c3c(Cc4ccccc4)c(C)nc4ncnn34)CC2)c1 (configuration not stated)	-20.3	x	x	x	x	x
CC(C)c1cc(-c2n[nH]c(=S)n2Cc2ccccc2)cs1	11.0	-6.6	0.9	39.8	7.0	0.6
O=C1OCCC1Sc1nc2ccccc2c(=O)n1-c1ccc(F)cc1 (configuration not stated)	-8.6	x	x	x	x	x
O=S(=O)(NCc1csc(-c2cccnc2)n1)c1ccc2c(c1)OCCO2	8.4	-6.1	0.4	21.5	57.1*	0.8
O=C(CCC1N=C2c3ccccc3N=C(SCc3ccc(F)cc3)N2C1=O)NCc1ccco1 (configuration not stated)	-11.3	-23.6	0.7	64.6*	28.3	0.4
O=S(=O)(Nc1ccccc1N1CCCCC1)c1ccc(Cl)s1	15.7	2.3	0.4	11.9	56.6*	0.9
COc1ccc(OC)c(NC(=O)CCN2CCN(c3ccccc3F)CC2)c1	19.0	-18.9	0.2	60.3*	77.0*	0.4
CCOc1ccc(N(CC(=O)Nc2cccc(OC)c2)S(=O)(=O)c2c(C)noc2C)cc1	x	-17.8	0.1	92.4*	92.8*	0.1
